Consider 6 compounds from PubChem BioAssay (NCATS).

The structures appear in SMILES notation. Unmarked numbers belong to inactive results. Results filed as inconclusive are left out. Activity calls are given as the source filed them. Unless noted, calls come from the whole dose curve; as a rule, active = well fitted curve in the direction sought with a large enough effect; inconclusive = small, poorly fitted or top-dose-only effect, or another doubt; inactive = no such curve, though single readings can be large; an effect the other way counts as inactive or inconclusive. Bounds are passed on as bounds.

For one experiment, the target named is Furin (Homo sapiens) (UniProt P09958). Kind of experiment: Furin counterscreen qHTS for Zika virus inhibitors (AID 1347149).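 For activity change, negative = inhibition: purified recombinant full-length human furin enzyme at 5 nM; fluorescence gain from furin cutting a BOC-RVRR-AMC peptide substrate over 15 min; top concentration of the series differs between compounds; plate controls were no-inhibitor control for no effect and no-enzyme control for full effect.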 Note: nearly all actives have a fitted effect of over 70% in size. Note: potency is the fitted concentration of half-maximal effect. In outline:
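Counterscreen measures cleavage of 2 microM BOC-RVRR-AMC, below its ~15 microM Km, by 5 nM full-length human furin at pH 7.0 after a 15-min compound preincubation. Inhibition derives from the 15-min fluorescence increase at 37C.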
Background: A counterscreen serves to expose hits that act by an unwanted route or on another target.

Experiment [1] relates to Zika virus NS2B-NS3 protease (linked construct). The experiment can be described thus: Confirmatory screen NINDS AMC qHTS for Zika virus inhibitors (AID 1347152).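 For activity change, negative = inhibition: AMC fluorescence gain from cleaved Bz-Nle-KRR-AMC substrate over 15 min; top concentration of the series differs between compounds; 0% = no-inhibitor control and -100% = no-enzyme control.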 Note: nearly all actives have a fitted effect of over 70% in size. Note: potency is the fitted concentration of half-maximal effect. The gist of the method: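 Purified NS2B-NS3 protease with NS2B hydrophilic domain linked to NS3 protease domain by flexible linker, 1 nM final in 10 mM Tris-HCl pH 8.0, 0.01% Tween 20. Compounds preincubated 15 min, room temperature; Bz-Nle-KRR-AMC 10 microM (Km 18.3 µM); 15-min fluorescence change, 4-parameter Hill fit.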

Experiment [2] concerns Zika virus NS2B-NS3 protease (unlinked complex). Kind of experiment: Confirmatory screen GU AMC qHTS for Zika virus inhibitors (AID 1347153).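 For potency: enzyme at 25 nM with substrate at 10 µM below its Km of 18.3 µM; potency is the fitted concentration of half-maximal effect.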 Note: nearly all actives have a fitted effect of over 70% in size. The gist of the method:
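Unlinked NS2B-NS3 complex (25 nM) in 10 mM Tris-HCl pH 8.0, 0.01% Tween 20 preincubated 15 min with compound, then 10 microM Bz-Nle-KRR-AMC (Km 18.3 µM). Fluorescence change over 15 min, normalized, Hill-fitted.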
(In general: In qHTS, concentration-response curves come from the screen itself.)

Experiment [3] deals with Zika virus NS2B-NS3 protease. The experiment can be described thus: Primary screen GU AMC qHTS for Zika virus inhibitors (AID 1347154). Note: potency is the fitted concentration of half-maximal effect; nearly all actives have a fitted effect of over 70% in size. The gist of the method: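 Unlinked Zika NS2B hydrophilic domain/NS3 protease domain noncovalent complex (25 nM final) in 10 mM Tris-HCl pH 8.0, 0.01% Tween 20, with AMC peptide substrate. Fluorescence (ex 340, em 450 nm) change over 15 min, room temperature; percent inhibition fitted to 4-parameter Hill equation.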

The nature of experiment [4]: Confirmatory screen NINDS Rhodamine qHTS for Zika virus inhibitors (AID 1347161).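 Note: purified Zika NS2B-NS3 protease with linked NS2B cofactor domain and Rhodamine110 peptide substrate; plate controls were no-inhibitor control for no effect and no-enzyme control for full effect; nearly all actives have a fitted effect of over 60% in size.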 In outline: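 In 10 mM Tris-HCl pH 8.0 containing 0.01% Tween 20, linked NS2B-NS3 protease (25 nM final) is exposed to test compounds for 15 min. Cleavage of 1.5 microM Rhodamine110 substrate is tracked by fluorescence over 15 min.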
Experiment [5] can be described thus: HepG2 cells viability qHTS for Zika virus inhibitors (AID 1347168). Note: % is set by controls: 0 for no effect and ±100 for the full control effect. The gist of the method: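 To flag cytotoxic protease inhibitors, viability is measured by ATP-dependent luminescence (CellTiter Glo) after cells attached overnight receive compound for 24 to 48 hours in DMEM with 4% FBS.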
Experiment [6] deals with Zika virus NS2B-NS3 protease (unlinked). Kind of experiment: Optimization of GU AMC qHTS for Zika virus inhibitors: Unlinked NS2B-NS3 protease assay (AID 1347151). Note: potency is the fitted concentration of half-maximal effect; nearly all actives have a fitted effect of over 80% in size. In outline:
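Noncovalent complex of NS2B hydrophilic domain and NS3 protease domain, 25 nM final, in 10 mM Tris-HCl pH 8.0, 0.01% Tween 20. AMC fluorescence change over 15 min at room temperature was fitted to a 4-parameter Hill equation.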

Experiment [7] is described as follows: ZIKV-mCherry secondary qHTS for Zika virus inhibitors (AID 1347158). Note: top concentration of the series differs between compounds. In outline:
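Compounds were tested in Vero monkey kidney cells infected with recombinant mCherry-expressing Zika virus at MOI 1 for 48-72 h at 37 °C. Fixed cells were nuclear-stained and imaged, and infection rate was taken as the fraction of mCherry-positive cells.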

For experiment [8], the system named is Zika virus NS2B-NS3 protease (linked). The experiment can be described thus: 384 well plate NINDS AMC confirmatory qHTS for Zika virus inhibitors (AID 1347163).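 For activity change, negative = inhibition: linked protease at 5 30 or 60 nM final depending on run; fluorescence of AMC released from Ac-VKTGKR-AMC peptide cleaved by the protease; top concentration of the series differs between compounds; 0% = no-inhibitor control and -100% = no-enzyme control.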 Note: nearly all actives have a fitted effect of over 50% in size. Note: potency is the fitted concentration of half-maximal effect. The gist of the method: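 Fluorescence at 355/460 nm was read after 25 minutes of cleavage of 30 microM Ac-VKTGKR-AMC at room temperature, in the dark. Before substrate addition, compounds (up to 1 mM final) sat ~15 minutes with 5, 30 or 60 nM linked protease. Signals were normalized to no-enzyme and no-inhibitor wells.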

The subject of experiment [9] is Zika virus NS2B-NS3 protease (linked construct). The experiment can be described thus: 384 well plate NINDS Rhodamine confirmatory qHTS for Zika virus inhibitors (AID 1347164).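 Note: fluorescence from protease cleavage of Ac-LKRR-rhodamine 110 substrate; potency is the fitted concentration of half-maximal effect; nearly all actives have a fitted effect of over 65% in size.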 In outline:
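Linked protease at a final 5 nM, 30 nM or 60 nM was preincubated ~15 min with compounds, then given 10 microM Ac-LKRR-Rhodamine 110. Fluorescence (ex 485/em 538 nm) after 25 min in the dark at room temperature.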

Experiment [10] in a line: Tertiary RLuc qRT-PCR qHTS assay for Zika virus inhibitors (AID 1347169). Note: potency is the fitted concentration of half-maximal effect; nearly all actives have a fitted effect of over 55% in size. In outline:
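Vero cells (1,000 per well) plated overnight at 37 degrees C, treated with compound in DMSO, then infected with recombinant ZIKV-RLuc (Cambodian) at MOI 1-2 for 48-72 hrs. Live-cell Renilla luciferase substrate added; luminescence read after 1-1.5 hrs.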
A general note: In qPCR the cycle at which signal appears reflects the starting amount.

The target in experiment [11] is Lysosomal acid glucosylceramidase (Homo sapiens) (UniProt P04062). The experiment can be described thus: Glucocerebrosidase-p2 (AID 348; in the data active = potency below about 10 µM; note: potency is the fitted concentration of half-maximal effect). Conditions: purified GBA, blue fluorogenic substrate, 40 min. The gist of the method:
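Normal human glucocerebrosidase (0.2 nM) with blue fluorogenic substrate (80 uM final) in citrate/phosphate pH 5.9 with 10mM sodium taurocholate, 0.01% tween-20; 40 min RT, NaOH/glycine stop; fluorescence Ex 365/Em 440; AC50 from a titration from 0.6 nM upwards.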

A short description of experiment [12]: AP1 Signaling Pathway (AID 357; active = well fitted curve in either direction with a large enough effect, not every such curve was filed as active;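 note: ME-180 reporter cells stimulated with EGF at its EC50 level; % is set by controls: 0 for no effect and ±100 for the full control effect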). The note with it: ME-180 (cervical carcinoma) AP-1-bla reporter, EGF-induced, beta-lactamase ratio, 5 h; at 7.69 µM (top of the series). The gist of the method:
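First, ME-180 AP-1-bla cells were cultured overnight at 37 °C in low-serum Opti-MEM. Next, titrated compounds with EC50 EGF were incubated 5 hours. Finally, CCF4 was added for 2.5 hours and the 460/530 nm ratio recorded.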

Experiment [13] concerns the target Glucocorticoid receptor (Homo sapiens) (UniProt P04150). The experiment can be described thus: GR-GFP Redistribution (AID 450;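 active = compounds whose dose series gives a full or clear partial fitted curve of increased nuclear translocation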; note: potency is the fitted concentration of half-maximal effect). The note with it: U2OS GR-GFP nuclear translocation, laser cytometry, 2 h.
For experiment [14] the target is unchanged. The experiment can be described thus: GR-EFC Redistribution (AID 451; calls by dose curve; note: potency is the fitted concentration of half-maximal effect). The note with it: CHO-K1 GR-EFC translocation, beta-gal luminescence, 2 h. In outline: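 CHO-K1 cells stably expressing nuclear-localized β-gal enzyme acceptor and GR fused C-terminally to the enzyme donor fragment; ligand-driven nuclear translocation restores β-gal by complementation. Compounds titrated up to 46 uM final, 2 h at 37 °C; luminescence read.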

Experiment [15] concerns the target Mitogen-activated protein kinase 10 (Mus musculus) (UniProt Q61831). Kind of experiment: JNK3 AlphaScreen Assay (AID 530; active = well fitted curve in either direction with a large enough effect, not every such curve was filed as active;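 note: kinase came from lysate of stimulated human HepG2 cells; signal reports phosphorylation of biotinylated GST-cJun 1-79 at Ser73 with 10 µM ATP; % is set by controls: 0 for no effect and ±100 for the full control effect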). The gist of the method:
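Phosphorylation of biotinylated GST-cJun(1-79) at Ser73 is measured by AlphaScreen proximity luminescence. Enzyme is JNK3 in HepG2 lysates activated with interleukin-1beta and tumor necrosis factor alpha; ATP is 10 uM final.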

The target in experiment [16] is 3',5'-cyclic-AMP phosphodiesterase 4B (Homo sapiens) (UniProt Q07343). Kind of experiment: qHTS Assay for Inhibitors of PDE-IV (AID 607; active = well fitted activation curve with a large enough effect in the main read-out, with a control signal flat, not every such curve was filed as active; note: % of control where 0% means no effect). The gist of the method:
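HEK293 ACTOne cells with CNG channel (1000/well), endogenous PDE4; membrane potential dye, compounds up to 22.9 uM final. Fluorescence Ex 535/Em 590; RO 20-1724 (100 uM final) as reference.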

Experiment [17] can be described thus: Primary qHTS for small molecule stabilizers of the endoplasmic reticulum resident proteome: Secreted ER Calcium Modulated Protein (SERCaMP) assay (AID 1508630). Note: % is set by controls: 0 for no effect and ±100 for the full control effect. The gist of the method: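 The SH-SY5Y reporter protocol was run at 3 concentrations up to 38.3 uM (primary) or 11 concentrations (follow-up): 16 h compound, 100 nM thapsigargin for 4 h, then extracellular luciferase luminescence.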

Furin (Homo sapiens), sequence (P09958 whole entry, looked up): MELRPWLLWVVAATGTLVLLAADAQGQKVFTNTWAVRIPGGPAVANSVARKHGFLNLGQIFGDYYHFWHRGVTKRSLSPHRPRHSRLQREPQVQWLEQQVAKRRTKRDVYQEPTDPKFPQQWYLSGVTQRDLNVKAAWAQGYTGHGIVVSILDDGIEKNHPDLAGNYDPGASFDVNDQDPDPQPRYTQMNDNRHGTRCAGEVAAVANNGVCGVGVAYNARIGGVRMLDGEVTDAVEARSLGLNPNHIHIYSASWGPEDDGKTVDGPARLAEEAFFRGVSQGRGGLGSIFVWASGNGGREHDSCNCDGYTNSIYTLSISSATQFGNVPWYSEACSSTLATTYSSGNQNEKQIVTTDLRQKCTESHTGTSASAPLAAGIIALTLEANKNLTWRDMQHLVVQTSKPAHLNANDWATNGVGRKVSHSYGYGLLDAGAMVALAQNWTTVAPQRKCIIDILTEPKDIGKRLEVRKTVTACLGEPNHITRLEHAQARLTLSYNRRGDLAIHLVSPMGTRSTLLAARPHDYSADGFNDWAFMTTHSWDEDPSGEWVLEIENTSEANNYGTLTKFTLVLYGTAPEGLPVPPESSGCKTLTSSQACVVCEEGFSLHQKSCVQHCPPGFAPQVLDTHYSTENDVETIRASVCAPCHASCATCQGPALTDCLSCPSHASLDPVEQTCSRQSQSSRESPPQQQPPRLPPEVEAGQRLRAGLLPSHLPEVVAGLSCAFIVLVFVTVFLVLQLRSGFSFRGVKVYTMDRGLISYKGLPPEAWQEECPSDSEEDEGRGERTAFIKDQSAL
Glucocorticoid receptor (Homo sapiens), sequence (P04150 whole entry, looked up, the tested form may be a part): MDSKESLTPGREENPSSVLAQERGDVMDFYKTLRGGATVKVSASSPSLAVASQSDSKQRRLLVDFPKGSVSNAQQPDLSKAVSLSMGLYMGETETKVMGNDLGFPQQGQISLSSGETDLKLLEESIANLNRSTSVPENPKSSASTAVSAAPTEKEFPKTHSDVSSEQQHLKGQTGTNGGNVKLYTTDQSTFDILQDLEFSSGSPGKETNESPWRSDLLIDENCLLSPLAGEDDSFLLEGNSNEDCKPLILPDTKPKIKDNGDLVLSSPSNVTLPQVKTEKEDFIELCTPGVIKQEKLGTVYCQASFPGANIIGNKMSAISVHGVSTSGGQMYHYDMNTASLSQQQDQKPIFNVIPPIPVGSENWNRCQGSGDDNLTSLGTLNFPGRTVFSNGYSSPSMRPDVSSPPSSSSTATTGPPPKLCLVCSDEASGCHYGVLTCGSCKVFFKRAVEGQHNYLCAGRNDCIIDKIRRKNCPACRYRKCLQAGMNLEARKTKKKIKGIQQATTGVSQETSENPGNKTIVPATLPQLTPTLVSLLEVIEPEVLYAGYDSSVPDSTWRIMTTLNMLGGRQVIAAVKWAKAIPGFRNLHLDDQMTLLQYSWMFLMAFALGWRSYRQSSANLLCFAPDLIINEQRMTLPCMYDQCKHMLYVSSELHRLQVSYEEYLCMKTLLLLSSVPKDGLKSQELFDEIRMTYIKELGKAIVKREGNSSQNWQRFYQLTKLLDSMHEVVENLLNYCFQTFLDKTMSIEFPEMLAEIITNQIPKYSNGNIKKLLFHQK
3',5'-cyclic-AMP phosphodiesterase 4B (Homo sapiens), sequence (Q07343 whole entry, looked up): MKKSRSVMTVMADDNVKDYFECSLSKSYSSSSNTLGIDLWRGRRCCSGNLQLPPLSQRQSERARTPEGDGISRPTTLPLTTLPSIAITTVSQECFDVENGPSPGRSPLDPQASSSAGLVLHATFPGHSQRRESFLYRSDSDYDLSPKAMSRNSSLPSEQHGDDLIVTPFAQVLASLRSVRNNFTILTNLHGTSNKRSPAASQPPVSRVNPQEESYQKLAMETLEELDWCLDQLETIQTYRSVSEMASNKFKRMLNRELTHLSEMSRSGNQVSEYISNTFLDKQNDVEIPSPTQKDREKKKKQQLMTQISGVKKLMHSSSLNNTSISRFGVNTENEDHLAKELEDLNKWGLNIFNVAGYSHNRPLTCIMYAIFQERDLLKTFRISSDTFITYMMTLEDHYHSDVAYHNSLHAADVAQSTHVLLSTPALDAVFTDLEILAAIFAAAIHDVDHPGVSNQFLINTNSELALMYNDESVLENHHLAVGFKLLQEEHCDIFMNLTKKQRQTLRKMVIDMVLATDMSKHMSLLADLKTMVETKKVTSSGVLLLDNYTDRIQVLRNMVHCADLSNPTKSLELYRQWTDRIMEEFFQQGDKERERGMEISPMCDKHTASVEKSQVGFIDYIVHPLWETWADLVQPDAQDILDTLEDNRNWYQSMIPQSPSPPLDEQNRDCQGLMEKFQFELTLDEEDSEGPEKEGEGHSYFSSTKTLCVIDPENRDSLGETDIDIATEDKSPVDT
Lysosomal acid glucosylceramidase (Homo sapiens), sequence (P04062 whole entry, looked up): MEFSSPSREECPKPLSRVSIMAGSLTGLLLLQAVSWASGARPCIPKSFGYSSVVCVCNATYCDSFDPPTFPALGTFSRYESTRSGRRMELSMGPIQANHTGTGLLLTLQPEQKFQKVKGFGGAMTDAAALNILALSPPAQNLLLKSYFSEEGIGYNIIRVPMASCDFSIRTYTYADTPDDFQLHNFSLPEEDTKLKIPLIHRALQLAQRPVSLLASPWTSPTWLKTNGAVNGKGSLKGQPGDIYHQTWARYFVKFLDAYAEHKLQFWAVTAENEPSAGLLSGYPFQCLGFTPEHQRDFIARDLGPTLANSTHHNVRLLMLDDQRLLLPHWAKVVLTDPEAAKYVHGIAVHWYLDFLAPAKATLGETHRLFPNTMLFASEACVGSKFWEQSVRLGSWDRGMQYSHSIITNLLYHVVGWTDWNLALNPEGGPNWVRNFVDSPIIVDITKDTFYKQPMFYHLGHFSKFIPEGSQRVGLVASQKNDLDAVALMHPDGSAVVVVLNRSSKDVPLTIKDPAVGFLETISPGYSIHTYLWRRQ

Take `CCOC(=O)O[C@H](C)OC(=O)C1N2C(=O)[C@H](NC(=O)[C@H](N)c3ccccc3)C2SC1(C)C` (stereo partly specified): the Potency entry (in the experiment with Furin (Homo sapiens); in experiment [1]; in experiment [2]; in experiment [4]; in [5]) was “inactive” each time. Moreover, the Potency in experiment [3] is 26.7 µM (active).
Turning to `Oc1cc2ccccc2c2ccccc12`, the Potency entry (in the experiment with Furin (Homo sapiens); in experiment [7]; in experiment [8]) was “inactive” throughout. The Potency in [6] is 44.1 µM (active); in experiment [9], 447 µM (active); in [10], 6.02 µM (active).
In the case of `Cc1c2ccccc2c(CSC(=N)N)c2ccccc12`, the Potency in [11] is 1.39 µM (active); in [13], greater than 46 µM; in [14] it was greater than 9.22 µM; in experiment [3] it was 21.2 µM (active). The activity change, negative = inhibition in experiment [12] is -16.8%; in [15], 27.8% [at 11.4 µM]. Besides, the Potency result (in experiment [16]; with Furin (Homo sapiens); in [1]; in experiment [2]; in experiment [4]; in experiment [17]) was “inactive” in each case.
With `O=[S+]([O-])([O-])c1ccc2c(c1)cc([S+](=O)([O-])[O-])c1nn(-c3ccc(/C=C/c4ccc(-n5nc6c([S+](=O)([O-])[O-])cc7cc([S+](=O)([O-])[O-])ccc7c6n5)cc4[S+](=O)([O-])[O-])c([S+](=O)([O-])[O-])c3)nc12`, the Potency entry (with Furin (Homo sapiens); in experiment [7]; in experiment [8]) was “inactive” throughout. Besides, the Potency in experiment [1] is 49.4 µM (active); in experiment [2], 49.4 µM (active); in experiment [9], 11.2 µM (active); in experiment [10] it was 6.58 µM (active).
Turning to `O=C(O)Cn1ccc2cc(OCc3cccc(-c4cccc(C(F)(F)F)c4)c3)cnc21`, the Potency was 63.9 µM (active) with Furin (Homo sapiens); 56.9 µM (active) in experiment [1]; 40.3 µM (active) in experiment [2]; 141 µM (active) in experiment [8]; 28.2 µM (active) in [9]; 30.2 µM (active) in experiment [10]. For the same compound, in [7], the Potency result is “inactive”.
With `Cc1ncccc1OCC1CN(Cc2cccc(C(F)(F)F)c2)C(=O)c2c(ccnc2-c2ccc(OCC(=O)O)cc2)O1` (stereo unspecified), the Potency result (with Furin (Homo sapiens); in experiment [1]; in experiment [2]) was “inactive” throughout.
